Laboratory results: PubChem BioAssay (NCI)
The panel holds about 83,000 compounds, 20% with a hit somewhere; the sample as a whole holds those more often.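 Compound tested at a single concentration for 48 hours in 96-well plates; a percent growth value below 10 was scored as active.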 A number with no mark means an inactive call. Activity calls are given as the source filed them.

These compounds were tested on SNB-75 CNS (assay: NCI-60 one-dose screen, 48 h (100 = growth as untreated, 0 = no growth, -100 = all killed)). Settings: 10 µM unless noted.
Protocol: Growth inhibition of the SNB-75 human tumor cell line is measured as a screen for anti-cancer activity. Cells are grown in 96 well plates and exposed to the test compound for 48 hours. Compounds are tested at a single concentration, which is 10^-5 M for most compounds. The reported endpoint is percent growth (GI% or GIPRCNT), where numbers from 0 - 100% represent growth inhibition, and numbers from -100% - 0 represent cell death. For example, a value of 40 represents 60% growth inhibition. A value of 0 means no net growth occurred over the course of the experiment. A value of -40 indicates 40% of cells at the beginning of the experiment died by the end of the experiment. A value of -100 means all cells are dead at the end of the experiment.
NCI-60 Human Tumor Cell Lines Screen was performed using the standard one-dose NCI protocol, which is described in more detail at https://dtp.cancer.gov/discovery_development/nci-60/default.htm.
Compounds with GIPRCNT values below 10 were considered active. Activity score was based on GIPRCNT using the following formula: […]
Score is 0 for GIPRCNT values of 100 or above, 50 for GIPRCNT values of 0, and 100 for GIPRCNT values of -100.

Point of comparison: `CCNc1nc(N2CC(=O)Nc3cc(OC)ccc32)c2ccccc2n1`, growth 24.7%. Against it:
- COc1ccc2c(c1)NC(=O)CN2c1nc(NC2CC2)nc2ccccc12 — higher, 31.4%
- CCCCNC(=O)NS(=O)(=O)c1ccc(N2N=C(c3ccc(C)cc3C)CC2c2ccc(OC)cc2)cc1 (stereo not given) — higher, 85.4%
- N#Cc1ccc(NC(=O)c2ccc3cccnc3c2O)cc1 — higher, 43.8%
- O=C(O)C(=Cc1c2ccccc2cc2ccccc12)C(=O)O — higher, 104%
- COc1cccc(/C=C2\SC(N3CCN(c4ccccn4)CC3)=NC2=O)c1 — higher, 102%
- Nc1cc2c(cc1N)-c1cc(N)c(N)cc1C2 — higher, 79.9%
- O=C(NNC(=S)Nc1ccccc1)c1ccccn1 — higher, 67.5%
- COc1ccc2c(c1)NC(=O)CN2c1nc(C)nc2ccccc12 — higher, 41.8%
- CCCC1OC(c2ccc(C(C)C)cc2)OCC1CC (stereo not given) — higher, 87.6%
- CCN(CC)CCSc1c2ccc(Cl)cc2nc2ccc(OC)cc12 — higher, 110%
- COc1ccc(/C=C2\Oc3cc(OCCN4CCCC4)ccc3C2=O)c(OC)c1 — higher, 93.2%
- Oc1ccc(Cl)cc1-c1cc(-c2ccc(Cl)cc2)n[nH]1 — higher, 59.1%
- CCN(Cc1ccc(CN(CC)C(=O)C(Br)Br)cc1)C(=O)C(Br)Br — higher, 54.9%
- COC12CC(=O)C(C(C)=O)=C(O)C1(C)c1c(O)c(C)c(O)c(C(C)=O)c1O2 (stereo not given) — higher, 83.5%
- O=S(=O)(O)CCl — higher, 86.1%
- COc1ccc(C(=O)/C=C/c2cc(C(=O)c3cc(OC)c(OC)c(OC)c3)ccc2OC)cc1 — higher, 66.7%
- Cc1cc2c(c(=O)o1)C(c1ccc(OC(=O)N3CCOCC3)cc1)C(C#N)=C(N)O2 (stereo not given) — higher, 95.6%
- O=C(NCCc1c[nH]c2ccccc12)C1Cc2ccccc2CN1C(=O)c1ccco1 (stereo not given) — higher, 106%
- Nc1ccc(S(=O)(=O)c2ccc(Cl)cc2)cc1 — higher, 79.7%
- CC(=O)/C=C/c1cc2cc(Cl)ccc2[nH]c1=O — higher, 102%
- O=C(CNC(=O)c1cccc2ccccc12)Nc1ccccc1Oc1ccccc1 — higher, 38.9%
- O=C1CCC(=O)N1Cc1ccccc1 — higher, 80.4%
- CC(=O)C1CCC(C)=CC1=O (stereo not given) — higher, 81.5%
- O=C1c2ccccc2C(=O)c2c(N=Nc3sc(=O)[nH]c3S)cccc21 — higher, 112%
- CCCCC[C@@H]1Cc2cc(O)c(C(=O)O)c3c2[C@H](C[C@@]2(CCCO2)O3)O1 — higher, 98.1%
- Cc1ccc(S(=O)(=O)N2CCC(C(=O)Nc3ccc(F)cc3F)CC2)cc1 — higher, 93.2%
- CCOC(=O)C(Cc1ccccc1)n1c(O)c(C=Nc2ccc(C(=O)OCCN(CC)CC)cc2)sc1=O (stereo not given) — higher, 99.7%
- CN1CCN(c2ccc3cc(-c4nc5ccccc5[nH]4)c(=O)oc3c2)CC1 — higher, 91.8%
- COc1ccc(/C=C/C(=O)OCC(=O)NNC(=O)c2ccccc2)cc1OC — higher, 78.2%
- CC(=O)Nc1nc(C(=O)N2N=C(C)/C(=C/c3ccccc3)C2=O)cs1 — higher, 95.5%
- Clc1ccc(-c2nc(-c3ccco3)cn3ccnc23)cc1 — higher, 32%
- COc1ccccc1OCC(=O)Nc1sc2c(c1C(N)=O)CCC2 — higher, 86.8%

In the case of `CN(C)C/C=C/C(=O)Nc1cc2c(Nc3ccc(F)c(Cl)c3F)ncnc2cc1OCCOC(F)F`, the growth is reported as -19.4% (active).
In the case of `CCCCCCCCCCC/C=C\C[C@H](O)C/C=C1/C(=O)C=C[C@@H]1C/C=C\CCCC(=O)OC`, the growth is reported as -4.49% (active).
In the case of `CCC1=C[C@@H]2CN(C1)Cc1c([nH]c3ccccc13)[C@@](C(=O)OC)(c1cc3c(cc1OC)N(C=O)[C@H]1[C@@](O)(C(=O)OC)[C@H](OC(C)=O)[C@]4(CC)[C@@H]5C[C@@H]5CN5CC[C@]31[C@@H]54)C2`, the growth is reported as 8.7% (active).
For `CC(=O)c1cc(C(=O)c2ccc3c(c2)Sc2ccccc2N3)c2cc(C)ccn12`, the growth was 9.11% (active).
For `COc1ccc(NC(=O)CSc2nc3ccc(Cl)cc3c(=O)n2-c2ccccc2C(F)(F)F)c(OC)c1OC`, the growth was -17.3% (active).
In the case of `CC[C@H](C)[C@H]1NC(=O)[C@@H](N[C@](C)(O)[C@@H](N)CC(C)C)[C@@H](C)OC(=O)[C@H](Cc2ccc(OC)cc2)N(C)C(=O)[C@@H]2CCCN2C(=O)[C@H](CC(C)C)NC(=O)[C@@H](C)C(=O)[C@H](C(C)C)OC(=O)C[C@@H]1O`, the growth is reported as -11.1% (active).
In the case of `C[N+](C)(C)c1ccc(CC2c3ccccc3-c3ccccc32)cc1`, the growth is reported as -3.78% (active).
